This is an account of results in the OligoGym collection.
Note: reference of the scale not given here.

For one assay, the target named is TMEM147. The assay can be described thus: pooled miR-30 sensor sort-seq; sequence = guide strand. Conditions: shRNA.
Turning to TGTGGTACAGATCATAGCGTGT, the sensor-assay potency score (higher = more potent) is -0.505.
TAGACCTATCAGGTCTGCCACA had a sensor-assay potency score (higher = more potent) of -1.51.
TTGTACTCGGACAGGCCGCTGC yielded a sensor-assay potency score (higher = more potent) of -1.
For TAGAGCTGCCCAACTGCCCAGC, the sensor-assay potency score (higher = more potent) was -1.02.
On to TTGGAGTCTATGCTCATCTGGA, for which the sensor-assay potency score (higher = more potent) was -0.274.
Turning to TAATGGACCAGACTGATGTTGG, the sensor-assay potency score (higher = more potent) is -0.822.
TTATCATCCAGACCTGAGCAGA had a sensor-assay potency score (higher = more potent) of -0.978.
TTGTAGGTGATGAAGTAGGGGA yielded a sensor-assay potency score (higher = more potent) of -0.423.
Consider TCATAGCGTGTTATCATCCAGA, for which the sensor-assay potency score (higher = more potent) is -0.557.
In the case of TCTGGATGTACTTCCAGTCAAA, the sensor-assay potency score (higher = more potent) is -1.49.
For TATCAGGTCTGCCACATCCACG, the sensor-assay potency score (higher = more potent) is -1.57.

The target of the next assay is TMEM156. The description is as above. As to conditions: shRNA.
In turn, TTGTTGATCTTCCAGTGTGGTT returned a sensor-assay potency score (higher = more potent) of -1.08.
In turn, AATGTGTATACAATCATTCGGG gave a sensor-assay potency score (higher = more potent) of -0.0136.
Same read-out and setting: the result for TACACTGAAGTTAAAGTGCTGA reads 0.144; that for TAGTTTATCGATTTCTCCTTGC, -0.128.
The same measure, in the same setting: the value for TTTTATATCCATCTCCAGGTGC was -0.346.
Sequence TTAAGAGAACAGATGTAGGTTT had a sensor-assay potency score (higher = more potent) of 0.112.
In turn, TTTATCGATTTCTCCTTGCTTG had a sensor-assay potency score (higher = more potent) of 0.0129.
Take TTCCTGAGAAATAAAATCCATG: the sensor-assay potency score (higher = more potent) was -1.19.
